# “And” between values parts separate entries of the source, which are not always exact repeats. Equal values may be shown once. Among all 650,000 compounds or so, about 6,800 (1%) were called active. Rule as the data show it: active = activation above about 4.9%; inactive = the rest. The list comes from a sample in which actives are over-represented; it also holds similar structures and randomly drawn compounds. A structure can be active in one record and inactive in another.
# Biological target: G-protein coupled receptor 151 (Homo sapiens) (UniProt Q8TDV0)
# Assay: activators of human GPR151, primary screen, cell-based, PathHunter beta-arrestin, luminescence (AID 1508602);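 also: 0% = median of compound wells and 100% = cells with positive control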
# Conditions: PathHunter beta-arrestin GPR151 cells, at 11.2 µM, stronger effect = higher value
# Sequence of G-protein coupled receptor 151 (Homo sapiens) (Q8TDV0 whole entry, looked up): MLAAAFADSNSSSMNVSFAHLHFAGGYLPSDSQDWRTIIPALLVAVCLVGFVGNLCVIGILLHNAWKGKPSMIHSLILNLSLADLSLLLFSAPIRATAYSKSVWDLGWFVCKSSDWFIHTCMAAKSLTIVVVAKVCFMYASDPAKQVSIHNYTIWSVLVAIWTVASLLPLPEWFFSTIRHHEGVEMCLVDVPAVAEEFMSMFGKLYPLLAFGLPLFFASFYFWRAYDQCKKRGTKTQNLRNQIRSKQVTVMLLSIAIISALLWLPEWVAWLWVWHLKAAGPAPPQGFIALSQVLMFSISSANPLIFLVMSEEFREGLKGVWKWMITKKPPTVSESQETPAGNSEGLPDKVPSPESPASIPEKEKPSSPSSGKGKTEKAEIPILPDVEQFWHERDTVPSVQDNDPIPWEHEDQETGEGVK
row,SMILES,activation
1,COCCNC(=O)c1cnn2c(C)c(Cc3ccc(Cl)cc3)c(C)nc12,0.41% (inactive)
2,COc1ccc(-n2ccnc2SCC(=O)Nc2ccc(C)cc2)cc1,1.88% (inactive)
3,CCOC(=O)c1sc(NC(=O)CSc2ncccn2)c(C#N)c1C,4.97% (active)
4,NS(=O)(=O)c1cccc(S(=O)(=O)c2ccc(Br)cc2)c1,1.39% (inactive)
5,Nc1nnnn1/N=C\c1ccc(O)c(O)c1,0.149% (inactive)
6,CCOc1ccc2c(c1)=C/C(=C\c1[nH]c(=S)[nH]c1O)C(=O)N=2,-0.225% (inactive)
7,CCOC(=O)C1=CN(c2ccc(OCC)cc2)C=C(C(=O)OCC)C1c1ccc(OC)cc1,0.997% (inactive)
8,CC(C)(C)C1(O)CCN2C[C@H]3c4ccccc4CCc4cccc(c43)[C@@H]2C1 (stereo partly drawn),7.83% (active) and 3.25% (inactive)
9,COc1cccc(C(=O)Nc2ccc3oc(-c4ccccc4)nc3c2)c1,-0.935% (inactive)
10,COc1nc(Nc2ccccc2)nc(-c2csc3ccccc23)n1,-0.667% (inactive)
11,COc1ccc(-c2c(C)oc3cc(OC)ccc3c2=O)cc1,0.167% (inactive)
12,COCCNC(=O)CSc1nccn1Cc1ccco1,4.92% (active)
13,CC(C)NCCOCCOc1ccc(I)cc1,0.568% (inactive)
14,CCCNc1nc(N2CCOCC2)nc2cc(OC)c(OC)cc12,-0.145% (inactive)
15,Cc1cc(=O)[nH]c(NCCC(=O)O)n1,0.811% (inactive)
16,COc1ccc(CCNC(=O)c2ccccc2C(=O)O)cc1OC,-1.14% (inactive)
17,Cc1nnc(SCc2ccc(CSc3nnc(C)n3N)cc2)n1N,-2.22% (inactive)
18,CC1CCN(CC(=O)Nc2ccc(Cl)cc2)CC1,-1.21% (inactive)
19,O=C(CC1C(=O)NCCN1Cc1ccc2ccccc2c1)NCCCn1cccn1 (stereo not drawn),5.94% (active)
20,COc1ccc(-c2nnc(SCC(=O)Nc3ccc4c(c3)OCCO4)o2)cc1OC,0.0025% (inactive)

row,SMILES,activation
1,CCCCOc1ccc(OC(=O)c2ccc(-c3ccc(CC)cn3)cc2)cc1,0.589% (inactive)
2,Cc1nc(N2CCN(C)CC2)c2c(C)c(C(=O)NC3CCCCC3)sc2n1,0.833% (inactive)
3,CC1=NOC(=O)/C1=C/c1ccc(-c2cc(C)c(C)cc2[N+](=O)[O-])o1,0.0267% (inactive)
4,O=C(NC1CCN(Cc2ccccc2)CC1)c1ccc(-c2ccccc2)s1,0.522% (inactive)
5,CC(C)c1ccc(CN[C@H]2C[C@H]3C(=O)N[C@@H](COCc4ccccc4)C(=O)N3C2)cc1,5.83% (active)
6,CCN(CC)C(=O)Cn1cnc2sc(C(=O)NCc3ccc(Cl)cc3)c(C)c2c1=O,0.437% (inactive)
7,COC(=O)c1cccc(-n2c3nc(=O)[nH]c(=O)c-3cc3ccccc32)c1,-0.76% (inactive)
8,CC(=O)Nc1nnc(CCOCC(C)OCCc2nnc(NC(C)=O)s2)s1 (stereo not drawn),5.04% (active)
9,CCCOC(=O)C1=C(C)NC(=O)NC1c1ccc(Br)cc1 (stereo not drawn),9.45% (active)
10,CCOC(=O)c1c(-c2ccc(C)cc2)csc1NC(=O)CNCCCO,0.601% (inactive)
11,Cc1ccc(S(=O)(=O)N(C)C)cc1NC(=S)NCCc1ccc(O)c(O)c1,-0.323% (inactive)
12,Cc1ccc(N2C(=O)NC(NC(=O)c3cccs3)(C(F)(F)F)C2=O)cc1 (stereo not drawn),1.1% (inactive)
13,CC(C)CCn1nnnc1CN1CCN(c2ccccc2F)CC1,-0.0283% (inactive)
14,Cc1cc2c(c(=O)o1)C(c1cccc(OCc3c(F)cccc3Cl)c1)C(C#N)=C(N)O2 (stereo not drawn),1.06% (inactive)
15,CCN(CC)C(=O)C1CCCN(c2cc(N)nc(N)n2)C1 (stereo not drawn),6.79% (active)
16,c1ccc2c(c1)CCC2Nc1nncc(-c2ccc3c(c2)OCO3)n1 (stereo not drawn),0.54% (inactive)
17,CCOc1ccc(N2C(=O)C3C4c5ccccc5C(C(C)O)(c5ccccc54)C3C2=O)cc1 (stereo not drawn),4.96% (active)
18,CCNc1nc(NC(C)C)nc(OCCOC(C)=O)n1,5.11% (active)
19,Cc1cc(S(=O)(=O)n2cc(-c3cccc(F)c3)c(N)n2)ccc1F,0.532% (inactive)
20,O=C(CCCCn1c(=O)[nH]c2ccccc2c1=O)N1CCN(c2cccc(Cl)c2)CC1,-0.11% (inactive)

row,SMILES,activation
1,CCCC1=C(C(=O)OCC)C(c2cccc(F)c2)C(C#N)=C(N)O1 (stereo not drawn),0.841% (inactive)
2,COc1ccc2nc(/C(C#N)=C\c3c[nH]c4ccccc34)[nH]c2c1,-0.394% (inactive)
3,O=C(c1ccccc1)N1CCCCC(Sc2ncnc3sc4c(c23)CCCC4)C1=O (stereo not drawn),5.26% (active)
4,CCOC(=O)CSc1nc2sc(C(=O)OCC)c(C)c2c(=O)n1Cc1ccccc1,2.6% (inactive)
5,Cc1nc2nc(SCc3ccc([N+](=O)[O-])cc3)nn2c(C)c1Cc1c(F)cccc1Cl,5.69% (active)
6,Cc1ccccc1C(=O)NNC(=O)c1ccccc1F,-3.61% (inactive)
7,CC(C(=O)NC1CCCC1)n1c2ccccc2c2cn[nH]c(=O)c21 (stereo not drawn),0.687% (inactive)
8,Cc1ccc(CN(C)Cc2nc3sc4c(c3c(=O)[nH]2)CCC4)o1,0.643% (inactive)
9,O=C1CCCN1CCn1cnc2c(NCc3nc4ccccc4[nH]3)nc(N3CCc4ccccc4C3)nc21,-1.26% (inactive)
10,Cc1c(N=C(Nc2ccccc2)Nc2ccccc2)c(=O)n(-c2ccccc2)n1C,-0.384% (inactive)
11,CNC(=O)c1c(NC(=O)c2cccc(OC)c2)sc2c1CCC2,-0.776% (inactive)
12,COc1ccc(/C=C/C(=O)NCCSc2ccccn2)cc1,-0.668% (inactive)
13,COc1ccc(C2(C)NC(=O)N(CC(=O)NCCc3ccccc3)C2=O)cc1 (stereo not drawn),-0.0334% (inactive)
14,COc1ccc([N+](=O)[O-])cc1/C=C1\C(=O)NC(=O)N(c2ccc(Br)cc2)C1=O,2.28% (inactive)
15,CCc1ccc(N2N=C(C)/C(=C\c3ccc(-c4ccc5c(c4)C(=O)NC5=O)o3)C2=O)cc1,6.36% (active)
16,COCCNC(=S)N1CCN(c2ncccn2)CC1,-1.93% (inactive)
17,CCOc1ccc(C2C(C#N)=C(N)N(c3sc4c(c3C#N)CCCC4)C3=C2C(=O)CC(C)(C)C3)cc1 (stereo not drawn),-0.802% (inactive)
18,O=C(Cc1ccccc1)N1CCCc2ccccc21,0.472% (inactive)
